Test results published in PubChem BioAssay AID1159580 (chemical genetic matrix, 2015).
In all, about 5,500 compounds went through this assay and about 2,000 (36%) were called active. Roughly 18% stayed inconclusive and do not appear here. Cut-off read from the data, not from the text of the source: active = normalized growth mostly below about 0.91 (no sharp cut-off); inconclusive = no clear call, values can overlap the other calls; inactive = mostly above about 0.92. Some of the results follow.

Experiment: chemical genetic growth profiling, strain panel (AID 1159580);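 note: tested at 20 µM; growth read once vehicle control cultures reached saturation at 30 °C; 1 = growth at the plate median or of vehicle wells; lower values mean less growth of the strain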
Conditions: S. cerevisiae deletion strains, growth OD
[1] = locus YAL013W, strain DEP1, hits give low values
[2] = locus YBR229C, strain ROT2, hits give low values
[3] = locus YDL101C, strain DUN1, hits give low values
[4] = locus YDR150W, strain NUM1, hits give low values
[5] = locus YEL061C, strain CIN8, hits give low values
[6] = locus YGR078C, strain PAC10, hits give low values
[7] = locus YHR030C, strain SLT2, hits give low values
[8] = locus YHR087W, strain rtc3, hits give low values
[9] = locus YJR043C, strain POL32, hits give low values
[10] = locus YJR075W, strain HOC1, hits give low values
[11] = locus YKL190W, strain CNB1, hits give low values
[12] = locus YLR039C, strain RIC1, hits give low values
[13] = locus YLR058C, strain SHM2 (second series), hits give low values
[14] = locus YLR085C, strain ARP6, hits give low values
[15] = locus YLR262C, strain YPT6, hits give low values
[16] = locus YML094W, strain GIM5, hits give low values
[17] = locus YMR219W, strain ESC1, hits give low values
[18] = locus YMR263W, strain SAP30, hits give low values
[19] = locus YMR307W, strain GAS1, hits give low values
[20] = locus YNL153C, strain GIM3, hits give low values
[21] = locus YNL298W, strain CLA4 (second series), hits give low values
[22] = locus YNL322C, strain KRE1, hits give low values
[23] = locus YNR030W, strain Alg12, hits give low values
[24] = locus YOL006C, strain TOP1, hits give low values
[25] = locus YPL055C, strain LGE1, hits give low values
[26] = locus YPL241C, strain CIN2, hits give low values
[27] = locus YPR135W, strain CTF4, hits give low values

Measured: normalized growth

Cc1cc(N=C(N)N=C(N)N)no1
inactive: [1] 1.01 | [2] 1.01 | [3] 1.02 | [4] 0.902 | [5] 1 | [6] 1.01 | locus YGR229C, strain SMI1, hits give low values 0.993 | [7] 1 | [8] 1.02 | locus YJL187C, strain SWE1, hits give low values 1 | [9] 0.998 | [10] 1 | [11] 1 | [12] 1.01 | [13] 1.01 | [14] 0.988 | [15] 1.01 | [16] 1.03 | [17] 1 | [18] 1 | [19] 0.969 | locus YNL128W, strain TEP1, hits give low values 1.02 | [20] 1 | [21] 1.02 | [22] 1 | [23] 1.01 | [24] 1.02 | [25] 0.964 | [26] 1.01 | [27] 1.07

CCOC(=O)c1ccc(N=Cc2cc(Cl)cc(Cl)c2O)cc1
active: locus YDL214C, strain PRR2, hits give low values 0.3 | locus YDR477W, strain SNF1, hits give low values 0.289 | locus YER123W, strain YCK3, hits give low values 0.157 | locus YER133W, strain GLC7, hits give low values 0.344 | locus YFR019W, strain FAB1, hits give low values 0.153 | locus YGR040W, strain KSS1, hits give low values 0.349 | locus YGR052W, strain FMP48, hits give low values 0.257 | locus YGR092W, strain DBF2, hits give low values 0.135 | [7] 0.135 | locus YHR079C, strain IRE1, hits give low values 0.131 | locus YHR082C, strain KSP1, hits give low values 0.2 | locus YHR205W, strain SCH9, hits give low values 0.221 | locus YJL095W, strain BCK1, hits give low values 0.136 | locus YJL157C, strain FAR1, hits give low values 0.181 | locus YJR066W, strain TOR1 (second series), hits give low values 0.289 | locus YJR066W, strain TOR1, hits give low values 0.169 | locus YKL048C, strain ELM1, hits give low values 0.405 | locus YKL067W, strain YNK1, hits give low values 0.274 | locus YKL101W, strain HSL1, hits give low values 0.323 | locus YKL203C, strain TOR2, hits give low values 0.296 | locus YLR113W, strain HOG1, hits give low values 0.166 | locus YLR133W, strain CKI1, hits give low values 0.208 | locus YLR403W, strain SFP1, hits give low values 0.166 | locus YML070W, strain DAK1, hits give low values 0.198 | locus YMR205C, strain PFK2 (second series), hits give low values 0.308 | locus YNL020C, strain ARK1, hits give low values 0.175 | locus YNL183C, strain NPR1, hits give low values 0.229 | locus YNL307C, strain MCK1 (second series), hits give low values 0.175 | locus YOL136C, strain PFK27, hits give low values 0.153 | locus YOR061W, strain CKA2, hits give low values 0.193 | locus YOR119C, strain RIO1, hits give low values 0.368 | locus YOR231W, strain MKK1, hits give low values 0.131 | locus YPL031C, strain PHO85, hits give low values 0.245 | locus YPL153C, strain RAD53, hits give low values 0.213 | locus YPL204W, strain HRR25, hits give low values 0.196 | locus YPL256C, strain CLN2, hits give low values 0.152
inactive: locus YAR019C, strain CDC15, hits give low values 0.934 | locus YBL105C, strain PKC1, hits give low values 0.949 | locus YBR135W, strain CKS1, hits give low values 0.95 | locus YBR136W, strain MEC1, hits give low values 0.954 | locus YBR160W, strain CDC28, hits give low values 0.946 | locus YDL017W, strain CDC7, hits give low values 0.94 | locus YDL028C, strain MPS1, hits give low values 0.946 | [3] 0.946 | locus YDL108W, strain KIN28, hits give low values 0.948 | locus YDL132W, strain cdc53, hits give low values 0.975 | locus YDR052C, strain DBF4, hits give low values 0.95 | locus YDR226W, strain ADK1, hits give low values 0.969 | locus YFL009W, strain cdc4, hits give low values 0.964 | locus YFL029C, strain CAK1, hits give low values 0.923 | locus YFR003C, strain YPI1, hits give low values 0.939 | locus YFR028C, strain CDC14, hits give low values 0.957 | locus YIL147C, strain SLN1, hits give low values 0.937 | locus YJL128C, strain PBS2, hits give low values 0.908 | locus YJR016C, strain ILV3, hits give low values 0.963 | locus YKL193C, strain SDS22, hits give low values 0.957 | locus YMR001C, strain CDC5, hits give low values 0.943 | locus YMR277W, strain FCP1, hits give low values 0.96 | locus YNL006W, strain LST8, hits give low values 0.952 | locus YNL161W, strain CBK1, hits give low values 0.965 | locus YNL207W, strain RIO2, hits give low values 0.951 | locus YNL222W, strain SSU72, hits give low values 0.956 | locus YOL078W, strain AVO1, hits give low values 0.922 | locus YOR329C, strain SCD5, hits give low values 0.942 | locus YPL209C, strain IPL1, hits give low values 0.952 | locus YPR025C, strain CCL1, hits give low values 0.948 | locus YPR106W, strain ISR1, hits give low values 0.958 | locus YPR111W, strain DBF20, hits give low values 0.955 | strain NNK1, hits give low values 0.952 | strain TSCII, hits give low values 0.913

CCOC(=O)c1ccc(NC(=S)N2CCOCC2)cc1
inactive: [1] 1.01 | [2] 0.979 | locus YCL061C, strain MRC1, hits give low values 0.939 | [3] 0.978 | [4] 0.945 | [5] 0.985 | [6] 0.99 | [7] 0.956 | [8] 0.974 | [9] 0.962 | [10] 0.947 | [11] 1.01 | [12] 1 | [13] 1.02 | [14] 0.991 | [15] 1 | [16] 0.978 | [17] 0.999 | [18] 0.933 | [19] 0.965 | [20] 0.982 | [21] 0.951 | [22] 1.01 | [23] 1.01 | [24] 0.805 | [25] 0.888 | [26] 0.988 | [27] 0.972
